Source: PubChem
Wnt act – Wnt/beta-catenin pathway activators, primary screen, cell-based, plate reader, single point; Wnt/beta-catenin reporter cell assay, activator; activation, % at 9.35 µM; 300,000 tested, 1.2% active; in the data active = activation above about 30%, passing the limit was not always enough; inconclusive = no clear call, values can overlap the other calls;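 also: 0% = neutral control wells and 100% = positive control wells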
MITF act – activators of MITF-driven TRPM1 promoter reporter, primary screen, cell-based, SK-MEL-5, luciferase, single point | 300,000 tested, 0.75% active | activation, % at 12.5 µM | AID 588334, 2011 | SK-MEL-5 TRPM1-promoter luciferase, 24 h; % of positive control, neutral wells = 0;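 active = mean activation of at least 80% with every replicate also reaching 80%; inconclusive = mean reaches 80% but some replicate falls short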;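 also: 0% = neutral control wells and 100% = parthenolide positive control wells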
HIV Env fusion – inhibitors of HIV-1 Env-driven cell-cell fusion, primary screen, HeLa-JRFL effector, CEM21 target cells, luciferase. inhibition, % at 12.3 µM. 360,000 tested, 1.1% active;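 active = mean replicate inhibition score of at least 50 and every replicate individually at or above 50; inconclusive = only one of the two criteria met; inactive = mean below 50 and not all replicates reaching 50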;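 also: 0% = plate neutral controls and 100% = maraviroc near 300 nM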
CFTR F508del cor – F508del CFTR correction, initial screen, CFBE line, single point; CFBE cells, YFP halide quenching; stimulated with forskolin plus potentiator P3; % fluorescence drop versus neutral controls; activity (quench increase), % at 7.58 µM; 350,000 tested, 0.36% active; AID 720511, 2013;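 active = mean added fluorescence quench of at least 8% versus neutral control, with both replicates also reaching 8%; inconclusive = only one of the mean or replicate conditions met; inactive = mean below 8% and not both replicates reaching 8%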;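 also: cells transiently co-express mutant CFTR-F508del with the halide-sensitive YFP; corrector assay measuring rescue of mutant channel to the surface after 24 h compound exposure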
GSIS activator – GLuc luminescence reporter in INS-1E cells, primary screen for activators of glucose-dependent secretion of insulin; INS-1E GLuc reporter insulin secretion, 2-3 h; activation, % at 16.6 µM; 370,000 tested, 0.61% active;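 active = lowest replicate activation of at least 40%, so every replicate reaches that level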;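 also: 0% = median of neutral control wells and 100% = median of IBMX positive control wells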
Starred values were filed as active, the others as inactive; i = inactive; ? = inconclusive; . = not tested or not shown; [ ] = remark or other dose. Compounds with a hit are over-represented: about 2.7% of the library has one in this group of screens.

SMILES	Wnt act	MITF act	HIV Env fusion	CFTR F508del cor	GSIS activator
COC(=O)C(C)N(C(=O)c1cccc2ccccc12)c1c(C)cccc1C (stereo unspecified)	.	-6.6	77.9*	.	.
COc1ccc(C(=O)/C=C(\C)Nc2ccc3c(c2)OCO3)cc1	?	.	-68.7	.	.
CN(N=Nc1ccccc1C(=O)O)C1CCCCC1	38.0*	.	-3.8	0.7	.
CC(C)CC#Cc1ccc2c(c1)O[C@@H](CN(C)S(=O)(=O)c1cccc(F)c1)[C@@H](C)CN([C@H](C)CO)S2(=O)=O	.	.	67.7*[16.7 µM]	2.4	-15.0
CCc1ccc(NS(=O)(=O)c2cc3c(cc2C)n(C)c(=O)c(=O)n3C)cc1	-1.7	-11.0	6.8	-0.5	-38.9
CCNc1nc(N)nc(Oc2ccc(C(=O)OC)cc2)n1	17.6	87.1*	.	.	.
CC(=O)Nc1cccc(OCc2ccc([N+](=O)[O-])cc2)c1	43.4*	.	-19.9	-5.3	-2.0
O=C(CSC(=S)N1CCCCC1)c1ccccc1	.	16.9	9.8	.	-13.1
CNC[C@@H]1Oc2ccc(N)cc2CC(=O)N(C)C[C@H]1C	.	.	.	.	8.4
C[C@H]1CN([C@@H](C)CO)S(=O)(=O)c2ccc(C#CC(C)(C)O)cc2O[C@H]1CN(C)C	.	.	-6.1[16.7 µM]	-1.4	14.9
O=C(Nc1ccc(N2CCOCC2)c(Cl)c1)c1ccc(F)cc1	16.0	121.9*	.	-0.6	-1.1
COc1cccc2cc(-c3nc(-c4cccs4)cs3)c(=O)oc12	59.3*	85.2*	-351.6	.	.
CCOC(=O)Nc1sc2c(c1C#N)CCCC2	.	90.8*	.	.	-5.5
Cc1c(OCC(=O)NCc2ccccn2)ccc2c3c(c(=O)oc12)CCCC3	-1.3	24.0	-7.3	-0.3	41.1*
O=C(c1cccs1)c1coc2ccc(O)cc12	51.2*	94.3*	-87.0	.	18.2
C[C@@H]1CN([C@H](C)CO)C(=O)c2cc(NC(=O)NC3CCCCC3)ccc2O[C@H]1CN(C)Cc1ccc(C(=O)O)cc1	.	.	.	2.8	-6.6
COc1ccccc1NC(=O)CCNS(=O)(=O)c1ccc2[nH]c(=O)oc2c1	-0.5	2.7	2.7	0.7	6.5
N/C(=N\N=C\c1ccc(Br)o1)c1nonc1N	22.6	118.2*	-90.0	-2.7	.
COc1ccc(N2C(=O)c3ccccc3C2O)cc1 (stereo unspecified)	44.2*	20.9	-20.2	0.9	2.0
O=C(c1cccs1)c1coc2ccc(O)c(CN3CCOCC3)c12	.	.	-37.5	.	65.4*
CO/N=C/C(C#N)=C/c1ccc(OC)c(OC)c1	-2.8	10.2	-13.7	1.8	59.6*
COc1cc2[nH]c3c(N4CCN(c5ccc(Cl)cc5)CC4)ncnc3c2cc1OC	.	-4.4	.	.	15.0
CSc1ccccc1CNc1nc(NCC2CC2)nc2ccsc12	-1.4	.	56.3*	-11.9	-21.8
O=C(Cc1ccccn1)NCC[C@H]1CC[C@H](NC(=O)CN2CCOCC2)[C@@H](CO)O1	.	.	7.0[16.7 µM]	-0.9	10.7
Cn1nc(CC#N)c2c(=N)n(N)cnc21	-3.6	4.4	-24.4	1.9	23.5
SMILES	Wnt act	MITF act	HIV Env fusion	CFTR F508del cor	GSIS activator
CNC(=O)C[C@H]1CC[C@H]2[C@H](COc3ccc(NC(=O)c4cccs4)cc3C(=O)N2C)O1	.	.	17.2[16.7 µM]	0.0	-1.4
CCOC(=O)c1cnc2c(-c3ccccc3)cnn2c1N	38.4*	59.3	i	.	.
CCOC(=O)c1cnc2c(c(C)nn2C)c1Oc1cc(Cl)cc(Cl)c1	-1.1	-2.9	-0.2	1.6	-8.8
COc1ccc(C(=O)COC(=O)c2cccc(-n3cnnn3)c2)c(OC)c1	18.1	92.1*	-63.3	3.1	-1.0
CCNC(=O)[C@@H]1[C@@H](CO)[C@@H]2Cn3c(ccc(-c4ccc(F)cc4)c3=O)[C@@H]2N1C	.	.	.	-3.9	-1.8
CCN(CC(O)Cn1c2ccccc2c2ccccc21)S(=O)(=O)c1ccc(C)cc1 (stereo unspecified)	.	2.3	56.4*	.	-23.5
Cc1ccc(-c2ccc3c(c2)O[C@@H](CN(C)C(=O)Nc2ccc(C(F)(F)F)cc2)[C@H](C)CN([C@@H](C)CO)S3(=O)=O)cc1	.	.	14.9[16.7 µM]	6.6	-8.7
O=C(Cc1ccccn1)N1CC(=O)N2[C@@H](CO)[C@@H](c3ccc(-c4ccc(F)cc4)cc3)[C@@H]2C1	.	.	.	0.1	3.9
O=C1[C@H](Cc2ccccc2)NCCCC[C@H](c2ccco2)N1Cc1ccccc1	-3.2	-4.5	74.5*	0.2	-6.0
CCNC(=O)Nc1ccc2c(c1)C(=O)N(C)[C@@H]1CC[C@@H](CC(=O)NCC3CCCCC3)O[C@@H]1CO2	.	.	56.6*[16.7 µM]	-4.3	-5.3
C[C@@H]1CCCCO[C@@H](CN(C)Cc2ccncc2)[C@H](C)CN([C@@H](C)CO)C(=O)c2cc(NC(=O)Nc3ccc(F)cc3)ccc2O1	.	.	-15.1[16.7 µM]	3.8	-12.4
C[C@H]1CN(C)C(=O)Cc2cc(N(C)C)ccc2O[C@@H]1CN(C)C	.	.	.	.	3.1
O=C(c1ccccn1)N(Cc1ccco1)C1(C(=O)NC2CCCC2)CCCCC1	-0.1	.	19.9	.	.
Cc1cc(C)nc(Nc2n[nH]c(-c3ccc(C(C)(C)C)cc3)n2)n1	3.3	20.4	-6.7	3.7	-4.5
O=C(COc1ccccc1)Nc1ccc(Cl)c(-c2nc3ncccc3o2)c1	5.0	-2.3	-19.9	.	.
COCC#Cc1ccc2c(c1)O[C@H](CN(C)Cc1ccc3c(c1)OCO3)[C@H](C)CN([C@@H](C)CO)S2(=O)=O	.	.	17.3[16.7 µM]	2.8	13.9
CC(Sc1ccccc1F)C(=O)Nc1ccc2c(c1)OCCO2 (stereo unspecified)	45.1*	89.2*	.	-6.3	-0.9
C[C@@H]1CN([C@H](C)CO)C(=O)c2cc(NC(=O)CCC(F)(F)F)ccc2O[C@@H]1CN(C)S(=O)(=O)c1ccccc1	.	.	.	-0.9	13.7
Cc1ccc(/C=C/C(=O)Nc2nc3ccccc3[nH]2)cc1	28.1	106.5*	-139.2	.	31.6
Cc1cc(NC(=O)c2ccc(Cl)cc2)no1	26.7	106.1*	-63.6	.	.
O=C(Nc1ccccc1C(=O)NCC1CCCO1)c1ccc(Cl)cc1 (stereo unspecified)	3.2	1.2	.	6.1	36.1
Fc1cccc(Cc2c(-c3ccco3)nc3c4ccccc4ccn23)c1	16.2	.	68.6*	3.1	0.2
Cc1noc(C)c1NC(=O)Nc1cccc2c1O[C@@H](CN(C)Cc1ccncc1)[C@@H](C)CN([C@@H](C)CO)C2=O	.	.	-7.4[16.7 µM]	-0.9	-2.9
CCc1sc(C(=O)Nc2ccc3c(c2)OCO3)cc1C	42.5*	124.2*	-10.5	-0.5	-6.8
CC(C)(O)C#Cc1ccc(C(=O)Nc2ccc3c(c2)OCO3)s1	30.9*	46.8	-66.4	0.4	3.7
Cc1ccc2nc(-c3ccc(NC(=O)CCN4C(=O)c5ccccc5C4=O)cc3)sc2c1	16.9	22.7	-216.9	.	.
COc1ccc(N2CCc3c(C)nc4c(OC)cc(OC)cc4c32)c(OC)c1	.	.	21.5	.	.
N#C/C(=N\Nc1ccc(Cl)c(Cl)c1)C(=O)C1CC1	38.7*	.	8.1	6.3	-54.0
